Tested on: CLK3
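Also: kd values determined as follow-up on hits from a single-replicate KINOMEscan panel screen.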

| Compound | Kd |
| --- | --- |
| CSc1nn2c(=O)cc(N3CCOCC3)nc2n1Cc1cccc(Cl)c1Cl [GSK2347225] | > 10000 nM |
| Nc1nc(-c2cccnc2)c(-c2ccnc3ccccc23)s1 [GW684083] | > 10000 nM |
| Nc1nccc2scc(-c3ccc4c(c3)CCN4C(=O)Cc3cc(F)ccc3F)c12 [GSK2587663] | > 10000 nM |
| COc1ccc(NC(=O)c2ccc(-c3cc(-c4nnc(C)o4)ccc3C)cc2)cc1 [GW595885] | > 10000 nM |

Tested on: CSF1R

| Compound | Kd |
| --- | --- |
| COc1cc2c(Nc3cccc(NC(=O)c4ccccc4)c3)ncnc2cc1OCCCN1CCOCC1 [GSK223810] | 420 nM |
| COc1ccc(NC(=O)Nc2ccc(C)c(-c3ccc(C(=O)Nc4ccncc4)cc3)c2)cc1 [GSK1398475] | 1800 nM |
| O=C(NCCCN1CCCC1=O)c1cnc(NCc2cc(Cl)ccc2Cl)nc1NC1CCNCC1 | > 10000 nM |
| Cn1ccc2ncnc(Oc3ccc(NC(=O)Nc4cccnc4)c(Cl)c3)c21 | 290 nM |
| Cc1ccc(NC(=O)c2cccc(C#N)c2)cc1-c1ccc(C(=O)Nc2ccncc2)cc1 [GSK1398463] | 780 nM |

Tested on: CSNK1A1

| Compound | Kd |
| --- | --- |
| CN1CCC(n2cnc(-c3ccc(F)cc3)c2-c2ccnc(NC3CCNCC3)n2)CC1 [SB-229482] | 160 nM |
| CCc1nc(-c2cccc(C)c2)c(-c2ccnc(NC(=O)c3ccccc3)c2)s1 | 1400 nM |
| Nc1nc(-c2ccccn2)c(-c2ccnc3ccccc23)s1 [GW548057] | 1200 nM |
| CC(C)N1CCC(n2cnc(-c3ccc(F)cc3)c2-c2ccnc(N)n2)CC1 [SB-223132] | 59 nM |
| CNc1nccc(-c2c(-c3ccc(F)cc3)ncn2C2CCN(C)CC2)n1 [SB-222903] | 24 nM |
| Fc1ccc(-c2ncn(CCCNCc3ccccc3)c2-c2ccncc2)cc1 | 210 nM |

Tested on: CSNK1D

| Compound | Kd |
| --- | --- |
| COc1ccc(Nc2nccc(N3CCC(NC(=O)Nc4ccc5c(c4)OCO5)C3)n2)cc1 (stereo not drawn) [GSK1379745] | > 10000 nM |
| CN1CCC(n2cnc(-c3ccc(F)cc3)c2-c2ccnc(NC3CCNCC3)n2)CC1 [SB-229482] | 89 nM |
| CCc1nc(-c2cccc(C)c2)c(-c2ccnc(NC(=O)c3ccccc3)c2)s1 | 690 nM |
| Nc1nc(-c2ccccn2)c(-c2ccnc3ccccc23)s1 [GW548057] | 1800 nM |
| CC(C)N1CCC(n2cnc(-c3ccc(F)cc3)c2-c2ccnc(N)n2)CC1 [SB-223132] | 39 nM |
| CNc1nccc(-c2c(-c3ccc(F)cc3)ncn2C2CCN(C)CC2)n1 [SB-222903] | 5.7 nM |
| FC(F)(F)c1cc(Nc2nccc(-c3c(-c4ccc(Cl)cc4)nn4ncccc34)n2)ccc1Cl [GW829351] | 2200 nM |
| Fc1ccc(-c2ncn(CCCNCc3ccccc3)c2-c2ccncc2)cc1 | 47 nM |

Tested on: CSNK1E

| Compound | Kd |
| --- | --- |
| CSc1nn2c(=O)cc(N3CCOCC3)nc2n1Cc1cccc(Cl)c1Cl [GSK2347225] | > 10000 nM |
| CN1CCC(n2cnc(-c3ccc(F)cc3)c2-c2ccnc(NC3CCNCC3)n2)CC1 [SB-229482] | 210 nM |
| CCc1nc(-c2cccc(C)c2)c(-c2ccnc(NC(=O)c3ccccc3)c2)s1 | 880 nM |
| CC(C)N1CCC(n2cnc(-c3ccc(F)cc3)c2-c2ccnc(N)n2)CC1 [SB-223132] | 230 nM |
| O=C(NCCCN1CCCC1=O)c1cnc(NCc2cc(Cl)ccc2Cl)nc1NC1CCNCC1 | 230 nM |
| CNc1nccc(-c2c(-c3ccc(F)cc3)ncn2C2CCN(C)CC2)n1 [SB-222903] | 17 nM |
| Fc1ccc(-c2ncn(CCCNCc3ccccc3)c2-c2ccncc2)cc1 | 130 nM |

From PMC5540273 (PLoS ONE, 2017)
